System: LXRa homodimer (NR concentration 270 nM)
Assay: PBM binding z-score (relative to random genomic background probes); higher = stronger binding; sequences stand for … in GC…GCGATTGACAGCGTAGAATGAAGG
In short: (§1)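 Probes were double-stranded and carried 34-nt variable regions with direct-repeat seeds, single-nucleotide variants, half-site ablations and random human genomic background sequences, printed on custom Agilent 4×180K protein-binding microarrays. Arrays were incubated 1 h with ligand-free nuclear receptor dimers in PBS pH 7.4, 2% milk, 0.02% Triton X-100, 1 mM DTT, 0.2 mg/mL BSA and 0.4 mg/ml salmon testes DNA. Antibodies against each partner (one per run) detected binding, and scanned fluorescence was regression-normalized. Binding z-scores use the random background probes as reference.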

Compared with CCTACTGGGCAAAAGGTCATTGATTCCAATGCTC, CAGCCTAGATCAGGGCCAGTATAGGAGGAACGTT is lower in PBM binding z-score: 3.89 for the first, -0.438 for the second.

Going from ACTAGTTGGTCAGCTGAGGTCACACAGAATTCGG to GCAGACAGGTTAAACGCAGGTAACTCAGGGTGGC, the PBM binding z-score falls from 2.31 to -0.225.

Compared with TCATATGGGTAATACAGGTGAAAGTCGGCATCTA, GCAGACAGGTAAAACGCAGGTAACTCAGGGTGGC is lower in PBM binding z-score: 0.0107 for the first, -0.412 for the second.

Going from CGTCAAAGTTCAATGTAACGTAACAGAAAGCAGC to GGTACGAGGGCAAGTTGATAGCAGAGTTTGATGG, the PBM binding z-score falls from 3.29 to -0.268.

Going from TAGCCCAGGTCATTCAGGGGCCAGTATAGAAAGC to AGAATGCGGTTATTAAGATCAGGGAATTGCGGTC, the PBM binding z-score falls from 0.808 to -0.259.

Going from GCTTACGAGTCAAAGGTTATAGCATGAATAGAAT to GCAGACAGGTGAGACGCAGGTAACTCAGGGTGGC, the PBM binding z-score falls from -0.0276 to -0.774.

Going from CCTACTGGGCTAAAAAGGTCATTGATGCCGATAA to CAGCCTAGGTCAGGGCCAGTCTAGGAGGAACGTT, the PBM binding z-score falls from 3.16 to -0.566.

Compared with CCGACTGAGGCAAAGGTTACCATACTCAGTACGA, GATACAGGGTCAAAGCCAGAGTACGCGTATTGAT is higher in PBM binding z-score: -0.159 for the first, 0.214 for the second.

Compared with ATACCAAGGTGATCGTGAGGTCGGTGATACTAAC, CCGCCTGGGGCAAGGTTACCATAACGCACAGCCA is lower in PBM binding z-score: 0.1 for the first, -0.315 for the second.

Compared with CCAGACAGGTGAGAAGGTAACTGAGCCTCGATTA, CGAACTAGGACATTGACAGGACAGTGAATAGTAA is higher in PBM binding z-score: -0.12 for the first, 0.0961 for the second.

First: CAGACTAGGTCACAGAGGTCAAAGTCCGTGCGTA
Second: GCGACTGGGGCATCAGTAGGTTACCATAACTTAA
The PBM binding z-score of the first is higher: 6.79 for the first, -0.273 for the second.

First: CCTGCTAGGTCAAGGTCAGCTAATCTACAGTATG
Second: CCGACTGGGGCAGAGAGGTTACCATACCATCCGG
The PBM binding z-score of the first is higher: 1.09 for the first, -0.349 for the second.

Going from TCTTGTAGATCAACAGGTGGTTAAGAAAGATCGA to CCTATTGGGCCAAAGGTCATTGATTCCAATGCTC, the PBM binding z-score rises from -0.0924 to 4.17.

Going from CCTGCTAGGTCATGGTCAGCTCATCTACAGTATG to TCAAGCAGGCCAGAGGGTCACTCAAGAGGTACGG, the PBM binding z-score falls from 0.179 to -0.238.

Compared with ACAGACAGGTGATCAAGGTAACTCAGGCTATCAT, CCCGAAAGGTCGGTTGAGGTGAGTATACGGATAA is higher in PBM binding z-score: -0.091 for the first, 0.406 for the second.

First: TATACAGGGTCAATGGCCAGAGTACGAATGTCGA
Second: CCTACTGGGCTAAAGGTCATTGATTCCAATGCTC
The PBM binding z-score of the first is lower: 1.39 for the first, 4.14 for the second.

Compared with CCTGCTAGGTCCTGGTCAGCTAATCTACAGTATG, TCTGCTAGGTCAGTAGGTCAGCTAACGAGCTGCC is higher in PBM binding z-score: -0.575 for the first, 0.12 for the second.

Going from TCTTGTAGATCAGCAGATTAAGAAAGCTGGCCAA to GCTTACGGATCAAAGGTTATAGCATGAATAGAAT, the PBM binding z-score rises from -0.478 to 0.189.

Going from ACTCGGAGGACAAAGGGCAGAGCTACGCCAGTGA to GGAACGAGAGCATTCGAGTTGATAGCATGGCGAT, the PBM binding z-score falls from -0.605 to -0.97.

Going from GCTTGTAGATCATGGTTAAGAAAGACTAAGCTAA to CGAACTCGGTCAAGGACAGTGAATCTCCGCACGC, the PBM binding z-score rises from -0.382 to -0.214.

System: LXRb:RXRa (NR concentration 270 nM, RXRa partner concentration 90 nM)
Assay: as above
In short: as §1

First: CCTACTGGGCAAAAGGTCATTGATTCCAATGCTC
Second: CAGCCTAGATCAGGGCCAGTATAGGAGGAACGTT
The PBM binding z-score of the first is higher: 4.36 for the first, -1.08 for the second.

Compared with ACTAGTTGGTCAGCTGAGGTCACACAGAATTCGG, GCAGACAGGTTAAACGCAGGTAACTCAGGGTGGC is lower in PBM binding z-score: 3.64 for the first, 0.687 for the second.

Compared with TCATATGGGTAATACAGGTGAAAGTCGGCATCTA, GCAGACAGGTAAAACGCAGGTAACTCAGGGTGGC is lower in PBM binding z-score: 0.779 for the first, -0.448 for the second.

Going from CGTCAAAGTTCAATGTAACGTAACAGAAAGCAGC to GGTACGAGGGCAAGTTGATAGCAGAGTTTGATGG, the PBM binding z-score falls from 3.5 to 0.434.

Going from TAGCCCAGGTCATTCAGGGGCCAGTATAGAAAGC to AGAATGCGGTTATTAAGATCAGGGAATTGCGGTC, the PBM binding z-score falls from 2.98 to -0.43.

Compared with GCTTACGAGTCAAAGGTTATAGCATGAATAGAAT, GCAGACAGGTGAGACGCAGGTAACTCAGGGTGGC is lower in PBM binding z-score: 2.72 for the first, -0.355 for the second.

Compared with CCTACTGGGCTAAAAAGGTCATTGATGCCGATAA, CAGCCTAGGTCAGGGCCAGTCTAGGAGGAACGTT is lower in PBM binding z-score: 3.89 for the first, 0.24 for the second.

First: CCGACTGAGGCAAAGGTTACCATACTCAGTACGA
Second: GATACAGGGTCAAAGCCAGAGTACGCGTATTGAT
The PBM binding z-score of the first is lower: 1.48 for the first, 3.97 for the second.

First: ATACCAAGGTGATCGTGAGGTCGGTGATACTAAC
Second: CCGCCTGGGGCAAGGTTACCATAACGCACAGCCA
The PBM binding z-score of the first is lower: 0.211 for the first, 0.56 for the second.

Going from CCAGACAGGTGAGAAGGTAACTGAGCCTCGATTA to CGAACTAGGACATTGACAGGACAGTGAATAGTAA, the PBM binding z-score falls from -0.102 to -0.38.

First: CAGACTAGGTCACAGAGGTCAAAGTCCGTGCGTA
Second: GCGACTGGGGCATCAGTAGGTTACCATAACTTAA
The PBM binding z-score of the first is higher: 6.23 for the first, 0.586 for the second.

Going from CCTGCTAGGTCAAGGTCAGCTAATCTACAGTATG to CCGACTGGGGCAGAGAGGTTACCATACCATCCGG, the PBM binding z-score falls from 3.19 to 0.271.

Compared with TCTTGTAGATCAACAGGTGGTTAAGAAAGATCGA, CCTATTGGGCCAAAGGTCATTGATTCCAATGCTC is higher in PBM binding z-score: -0.247 for the first, 4.72 for the second.

First: CCTGCTAGGTCATGGTCAGCTCATCTACAGTATG
Second: TCAAGCAGGCCAGAGGGTCACTCAAGAGGTACGG
The PBM binding z-score of the first is higher: 1.95 for the first, 1.22 for the second.

Compared with ACAGACAGGTGATCAAGGTAACTCAGGCTATCAT, CCCGAAAGGTCGGTTGAGGTGAGTATACGGATAA is higher in PBM binding z-score: -0.153 for the first, 1.69 for the second.

First: TATACAGGGTCAATGGCCAGAGTACGAATGTCGA
Second: CCTACTGGGCTAAAGGTCATTGATTCCAATGCTC
The PBM binding z-score of the first is lower: 3.89 for the first, 4.48 for the second.

First: CCTGCTAGGTCCTGGTCAGCTAATCTACAGTATG
Second: TCTGCTAGGTCAGTAGGTCAGCTAACGAGCTGCC
The PBM binding z-score of the first is lower: -0.318 for the first, 1.18 for the second.

Compared with TCTTGTAGATCAGCAGATTAAGAAAGCTGGCCAA, GCTTACGGATCAAAGGTTATAGCATGAATAGAAT is higher in PBM binding z-score: -0.134 for the first, 2.49 for the second.

First: ACTCGGAGGACAAAGGGCAGAGCTACGCCAGTGA
Second: GGAACGAGAGCATTCGAGTTGATAGCATGGCGAT
The PBM binding z-score of the first is higher: -0.115 for the first, -1.11 for the second.

Compared with GCTTGTAGATCATGGTTAAGAAAGACTAAGCTAA, CGAACTCGGTCAAGGACAGTGAATCTCCGCACGC is higher in PBM binding z-score: -0.729 for the first, -0.232 for the second.

Reference: the supplement of paper PMC6555819
